Shown are actives, neighbours in structure and some others; about 3.4% of the full set was active somewhere.
hcDAF-12 act – H. contortus DAF-12 activation, primary screen; 370,000 compounds, 1.4% hits; activation, % at 6.8 µM; HEK293 hcDAF-12 lit1-tk-luc reporter, luminescence; 0% DMSO, 100% Δ7-dafachronic acid;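 active = activation above the mean of all tested compounds plus 3 SD, cut at about 5.5% in these data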;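 also: 100% = response to 3 µM Δ7-dafachronic acid high control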
APP 5'UTR act – APP 5'UTR luciferase reporter activation. SH-SY5Y APP 5'UTR luciferase reporter, luminescence; zero percent = DMSO vehicle wells. activation, % at 2 µM. 190,000 compounds, 1% hits. AID 1276;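 active = activation above a set limit, based on mean plus 3 SD of controls, cut at about 140% in these data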
hgDAF12 agonist – hgDAF-12 agonism, primary luciferase screen | 370,000 compounds, 1.8% hits | HEK293 GAL4-hgDAF12 UAS-luciferase reporter, agonist luminescence; normalized to butyrate control | AID 687014 | activation, % at 6.8 µM;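 active = activation above a cutoff set at the mean of all screened compounds plus 3 SD, cut at about 10% in these data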;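 also: 0% = DMSO wells and 100% = sodium butyrate wells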
NF-kB expr up – raises NF-kB expression in human neuronal cells; NF-kB reporter expression; hits give high values; fold change at 12.5 µM; 190,000 compounds, 1.6% hits; in the data active = fold change above about 3.3
ssDAF-12 act – activates DAF-12 receptor from parasite S. stercoralis | activation, % at 6.8 µM | HEK293 ssDAF-12/GRIP1 lit1-tk-luc reporter, luminescence; % of 3 µM dafachronic acid response | 370,000 compounds, 1% hits;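 active = activation above the mean over all tested compounds plus 3 SD, cut at about 0.9% in these data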;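 also: 0% = DMSO-only wells and 100% = 3 µM delta7-dafachronic acid wells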
LXRb hcDAF ctr – activates human LXR-beta, counter-screen for hcDAF-12 agonists. 3,400 tested, under 10 active. activation, % at 6.8 µM. shares compounds with hcDAF-12 act. HEK293 Gal4-LXR tk-luc reporter, luminescence, 24 h; normalized: DMSO 0%, positive control 100%;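 active = mean percent activation of the reporter above a cutoff set as the average over tested compounds plus their standard deviation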
Target sequence (P55055 whole entry, looked up, the tested form may be a part): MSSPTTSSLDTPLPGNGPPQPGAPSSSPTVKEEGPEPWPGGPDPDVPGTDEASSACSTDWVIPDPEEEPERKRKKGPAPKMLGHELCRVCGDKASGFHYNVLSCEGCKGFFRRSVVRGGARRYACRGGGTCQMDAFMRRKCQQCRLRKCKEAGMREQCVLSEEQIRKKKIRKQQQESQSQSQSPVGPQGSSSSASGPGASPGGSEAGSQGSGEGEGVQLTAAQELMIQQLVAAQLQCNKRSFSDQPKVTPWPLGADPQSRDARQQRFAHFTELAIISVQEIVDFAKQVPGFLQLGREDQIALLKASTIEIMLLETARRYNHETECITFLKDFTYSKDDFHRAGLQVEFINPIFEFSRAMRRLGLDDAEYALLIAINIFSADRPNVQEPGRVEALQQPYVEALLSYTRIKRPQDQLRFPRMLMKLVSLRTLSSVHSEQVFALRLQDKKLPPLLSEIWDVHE
hcDAF12 ag – hcDAF-12 agonism, confirmation assay. activation, % at 6.8 µM. shares compounds with hcDAF-12 act. HEK293 hcDAF-12 lit1-tk-luc reporter, luminescence; % of Δ7-dafachronic acid response. 3,400 compounds, 61% hits;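 active = mean activation across triplicate tests above the threshold derived from the earlier primary screen, cut at about 5.5% in these data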;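 also: 0% = DMSO only wells and 100% = 3 µM Δ7-dafachronic acid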
hgDAF12 ag – hgDAF-12 agonism, confirmation assay; activation, % at 6.8 µM; 3,300 compounds, 80% hits; shares compounds with hgDAF12 agonist; HEK293 GAL4-hgDAF12 luciferase reporter, agonist mode; percent of butyrate response;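 active = mean activation over triplicate wells above the hit cutoff derived from the earlier primary screen, cut at about 11% in these data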;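 also: 0% = DMSO low control and 100% = 2 mM sodium butyrate high control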
LXRb DAF12 ctr – activates human LXR-beta, counter-screen for DAF-12 agonists. shares compounds with hgDAF12 agonist. HEK293 Gal4-LXR luciferase reporter, 24 h. activation, % at 6.8 µM. 3,300 tested, under 10 active. AID 743051;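 active = mean activation of the triplicate above a set limit carried over from the primary screen, none filed active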
* marks the source's active call; other numbers are inactive results.

How did CN(C)C(=O)Oc1ccnc2cc(Cl)ccc12 do in these assays?
hcDAF-12 act: -2; APP 5'UTR act: -16; hgDAF12 agonist: -2; NF-kB expr up: 2.2; ssDAF-12 act: -2

Results for Cc1cc(N=Nc2ccccc2C)ccc1N ?
hcDAF-12 act: 4; hgDAF12 agonist: 15*; ssDAF-12 act: 0; hgDAF12 ag: 13*; LXRb DAF12 ctr: 1

How did CC1CCN(CC(=O)c2ccc3c(c2)OCCO3)CC1 do in these assays?
hcDAF-12 act: 8.9*; APP 5'UTR act: 146*; hgDAF12 agonist: 17*; NF-kB expr up: 1.1; ssDAF-12 act: 0; LXRb hcDAF ctr: 2; hcDAF12 ag: 8.3*; hgDAF12 ag: 16*; LXRb DAF12 ctr: 1

Results for COc1ccc(-c2cc(=O)c3c(OC)c(OC)c(OC)cc3o2)cc1 ?
hcDAF-12 act: -4; APP 5'UTR act: 2; hgDAF12 agonist: 0; NF-kB expr up: 0.82; ssDAF-12 act: -2

How did Cc1ccc2nc(-c3ccc(CN4CCC(n5nnc6ccccc65)CC4)cc3)c(-c3ccccc3)nc2c1 do in these assays?
hcDAF-12 act: -4; hgDAF12 agonist: -3; ssDAF-12 act: -2

What do the screens show for `Nc1ccccc1C(=O)OCCc1ccccc1`?
hcDAF-12 act: 11*; hgDAF12 agonist: 24*; ssDAF-12 act: 0; LXRb hcDAF ctr: 2; hcDAF12 ag: 9.7*; hgDAF12 ag: 15*; LXRb DAF12 ctr: 1

Results for Cc1ccc(-c2nc(N3CCOCC3)s[n+]2-c2ccccc2)cc1 ?
hcDAF-12 act: 12*; APP 5'UTR act: 82; hgDAF12 agonist: 15*; NF-kB expr up: 1.2; ssDAF-12 act: 1.5*; LXRb hcDAF ctr: 1; hcDAF12 ag: 5; hgDAF12 ag: 8; LXRb DAF12 ctr: 1

What do the screens show for `O=C(c1cc2c(s1)-c1ccccc1OC2)N1CCC2(CC1)OCCO2`?
hcDAF-12 act: 3; APP 5'UTR act: 142*; hgDAF12 agonist: 14*; NF-kB expr up: 3.9*; ssDAF-12 act: 0; hgDAF12 ag: 19*; LXRb DAF12 ctr: 1

Results for NC(Cc1nc2ccccc2[nH]1)c1ccc(Cl)cc1 (centres undefined) ?
hcDAF-12 act: 5; hgDAF12 agonist: 14*; ssDAF-12 act: 1; hgDAF12 ag: 15*; LXRb DAF12 ctr: 0

Results for COc1cc(O)c2c(c1)/C=C/C[C@H](O)[C@H](O)[C@@H](O)/C=C/C[C@H](C)OC2=O ?
hcDAF-12 act: -2; hgDAF12 agonist: 0; ssDAF-12 act: 0

Results for CCCCOC(=O)c1ccccc1N ?
hcDAF-12 act: -1; hgDAF12 agonist: -1; ssDAF-12 act: -1

How did CC1CCCN(CC(=O)c2ccc(Cl)c(Cl)c2)C1 (centres undefined) do in these assays?
hcDAF-12 act: -1; APP 5'UTR act: -33; hgDAF12 agonist: 2; NF-kB expr up: 0.95; ssDAF-12 act: -1

How did COc1ccc(-c2cc(=Nc3ccccc3)c3cc(C)ccc3o2)cc1 do in these assays?
hcDAF-12 act: 7.3*; APP 5'UTR act: 134; hgDAF12 agonist: 22*; NF-kB expr up: 8.6*; ssDAF-12 act: 0; LXRb hcDAF ctr: 0; hcDAF12 ag: 1; hgDAF12 ag: 18*; LXRb DAF12 ctr: 1

What do the screens show for `CCOC(=O)CNC(=O)N1Cc2cc(Br)ccc2-n2nncc2C1`?
hcDAF-12 act: 0; hgDAF12 agonist: 3; ssDAF-12 act: -1

How did O=C(CN1C(=O)CN=C(c2ccccc2)c2cc(Cl)ccc21)NC1CCCCC1 do in these assays?
hcDAF-12 act: -4; hgDAF12 agonist: -3; ssDAF-12 act: -2

Results for COc1ccc(CN2Cc3cc(-c4ccc(OC)cc4)ccc3-n3nncc3C2)cc1 ?
hcDAF-12 act: 2; hgDAF12 agonist: 14*; ssDAF-12 act: -1; hgDAF12 ag: 3; LXRb DAF12 ctr: 0

What do the screens show for `COc1ccc(-n2nc(C(=O)NCC(=O)N3CCC4(CC3)OCCO4)c3ccccc3c2=O)cc1Cl`?
hcDAF-12 act: 6.6*; hgDAF12 agonist: 14*; ssDAF-12 act: 1; LXRb hcDAF ctr: 0; hcDAF12 ag: 4; hgDAF12 ag: 12*; LXRb DAF12 ctr: 0

How did COc1ccc(-c2cc(=NCCC(=O)O)c3cc(C)ccc3o2)cc1 do in these assays?
hcDAF-12 act: 6.5*; APP 5'UTR act: 145*; hgDAF12 agonist: 23*; NF-kB expr up: 3.7*; ssDAF-12 act: -1; hgDAF12 ag: 10*; LXRb DAF12 ctr: 0

How did COP(=O)(C(=O)Nc1ccccc1)C(CC(C)C)NC(=O)OCc1ccccc1 (centres undefined) do in these assays?
hcDAF-12 act: 3; hgDAF12 agonist: 2; ssDAF-12 act: 0

How did NC(Cc1ccccc1)[P+](=O)O (centres undefined) do in these assays?
hcDAF-12 act: -1; hgDAF12 agonist: -1; ssDAF-12 act: -1

What do the screens show for `COc1ccc(CNCC(=O)N2CCC3(CC2)OCCO3)cc1`?
hcDAF-12 act: -1; APP 5'UTR act: -13; hgDAF12 agonist: 5; NF-kB expr up: 1.1; ssDAF-12 act: -1

What do the screens show for `Cc1ccc(N)c(C(=O)c2ccccc2)c1`?
hcDAF-12 act: -1; APP 5'UTR act: 8; hgDAF12 agonist: 3; NF-kB expr up: 1.1; ssDAF-12 act: -2

What do the screens show for `Cc1ccc2c(c1N)C(=O)c1ccccc1C2=O`?
hcDAF-12 act: 4; hgDAF12 agonist: 16*; ssDAF-12 act: 1; hgDAF12 ag: 13*; LXRb DAF12 ctr: 1

Results for Cc1ccc(C(=O)NCCN2CCC3(CC2)C(=O)NCN3c2ccccc2)cc1 ?
hcDAF-12 act: -1; hgDAF12 agonist: 1; ssDAF-12 act: 0

How did CN(C)C(=O)Oc1ccc(-c2cn3cc(Cl)ccc3n2)cc1 do in these assays?
hcDAF-12 act: 7.8*; APP 5'UTR act: 167*; hgDAF12 agonist: 17*; NF-kB expr up: 6.8*; ssDAF-12 act: 1; LXRb hcDAF ctr: 1; hcDAF12 ag: 4; hgDAF12 ag: 15*; LXRb DAF12 ctr: 1

How did Clc1ccc2sc(C3CCNCC3)nc2c1 do in these assays?
hcDAF-12 act: 2; hgDAF12 agonist: 16*; ssDAF-12 act: 0; hgDAF12 ag: 8; LXRb DAF12 ctr: 0

What do the screens show for `Clc1cc(Cl)cc(CN2Cc3cc(Br)ccc3-n3nncc3C2)c1`?
hcDAF-12 act: -1; hgDAF12 agonist: -1; ssDAF-12 act: -1
